Values joined by “and” are separate entries in the source; they are usually repeats but may differ in a detail not shown here. Equal values may be shown once. Hit rate of the full screen: of about 5,500 compounds, about 2,000 (36%) were called active. About 18% were inconclusive and are not listed. No stated cut-off is given here; in the data, active means normalized growth mostly below about 0.91 (no sharp cut-off); inconclusive means no clear call, values can overlap the other calls; inactive means mostly above about 0.92. Some of the results follow.
Assay: chemical genetic growth profiling, strain panel (AID 1159580);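 further: tested at 20 µM; growth read once vehicle control cultures reached saturation at 30 °C; 1 = growth at the plate median or of vehicle wells; lower values mean less growth of the strain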
Details: S. cerevisiae deletion strains, growth OD

Measured: normalized growth

COc1cccc(OC)c1C(=O)N[C@@H]1C(=O)N2[C@@H]1SC(C)(C)[C@@H]2C(=O)O
inactive: locus YAL013W, strain DEP1, active compounds read low 0.994 | locus YAL021C, strain ccr4, active compounds read low 1.01 | locus YAL026C, strain drs2, active compounds read low 1.01 | locus YAL030W, strain snc1, active compounds read low 0.997 | locus YBL061C, strain skt5, active compounds read low 0.998 | locus YBR009C, strain hhf1, active compounds read low 0.997 | locus YBR021W, strain FUR4, active compounds read low 1.01 | locus YBR023C, strain chs3, active compounds read low 0.988 | locus YBR171W, strain sec66, active compounds read low 0.987 | locus YBR229C, strain ROT2, active compounds read low 1.01 | locus YBR231C, strain swc5, active compounds read low 0.984 | locus YBR279W, strain paf1, active compounds read low 1 | locus YCL011C, strain gbp2, active compounds read low 1.01 | locus YCL016C, strain dcc1, active compounds read low 1 | locus YCL029C, strain bik1, active compounds read low 0.99 | locus YCL069W, strain vba3, active compounds read low 1 | locus YCR088W, strain abp1, active compounds read low 0.996 | locus YDL005C, strain med2, active compounds read low 0.991 | locus YDL035C, strain GPR1, active compounds read low 1 | locus YDL040C, strain nat1, active compounds read low 0.995 | locus YDL074C, strain BRE1, active compounds read low 1.03 | locus YDL101C, strain DUN1, active compounds read low 1 | locus YDL134C, strain PPH21, active compounds read low 1.01 | locus YDL185W, strain tfp1, active compounds read low 0.967 | locus YDL192W, strain arf1, active compounds read low 0.988 | locus YDR001C, strain nth1, active compounds read low 1 | locus YDR069C, strain doa4, active compounds read low 1.01 | locus YDR101C, strain arx1, active compounds read low 0.997 | locus YDR137W, strain rgp1, active compounds read low 1.03 | locus YDR150W, strain NUM1, active compounds read low 0.983 | locus YDR159W, strain sac3, active compounds read low 0.988 | locus YDR162C, strain NBP2, active compounds read low 0.979 | locus YDR195W, strain ref2 0.979 | locus YDR297W, strain sur2, active compounds read low 1 | locus YDR318W, strain mcm21, active compounds read low 0.987 | locus YDR334W, strain swr1, active compounds read low 0.995 | locus YDR335W, strain msn5, active compounds read low 0.998 | locus YDR388W, active compounds read low 1 | locus YDR392W, strain spt3, active compounds read low 0.998 | locus YDR502C, strain sam2, active compounds read low 0.995 | locus YEL003W, strain gim4, active compounds read low 1 | locus YEL037C, strain rad23, active compounds read low 0.997 | locus YEL061C, strain CIN8 (second series), active compounds read low 0.996 | locus YEL061C, strain CIN8, active compounds read low 0.986 | locus YER015W, strain faa2, active compounds read low 1 | locus YER016W, strain bim1, active compounds read low 0.997 | locus YER110C, active compounds read low 0.991 | locus YER111C, strain swi4, active compounds read low 0.995 | locus YER155C, strain BEM2 (second series), active compounds read low 0.966 | locus YER155C, strain BEM2, active compounds read low 1.01 | locus YER167W, strain BCK2, active compounds read low 0.999 | locus YFR010W, strain ubp6, active compounds read low 0.989 | locus YGL078C, strain dbp3, active compounds read low 0.991 | locus YGL086W, strain mad1, active compounds read low 0.994 | locus YGL167C, strain pmr1, active compounds read low 0.99 | locus YGL173C, strain kem1, active compounds read low 0.977 | locus YGL227W, strain vid30, active compounds read low 0.992 | locus YGL240W, strain doc1, active compounds read low 1 | locus YGL248W, strain PDE1, active compounds read low 1.01 | locus YGL253W, strain hxk2, active compounds read low 1.01 | locus YGR078C, strain PAC10, active compounds read low 1 | locus YGR135W, strain pre9, active compounds read low 1 | locus YGR229C, strain SMI1, active compounds read low 1.02 | locus YGR252W, strain gcn5, active compounds read low 1.05 | locus YHR013C, strain ard1, active compounds read low 1.01 | locus YHR027C, strain rpn1, active compounds read low 1 | locus YHR030C, strain SLT2, active compounds read low 0.993 and 1.03 | locus YHR079C, strain IRE1 (second series), active compounds read low 0.991 | locus YHR079C, strain IRE1, active compounds read low 1.01 | locus YHR094C, strain hxt1, active compounds read low 0.982 | locus YHR129C, strain ARP1, active compounds read low 1 | locus YHR142W, strain chs7, active compounds read low 0.98 | locus YHR200W, strain rpn10, active compounds read low 0.98 | locus YIL066C, strain RNR3, active compounds read low 1.01 | locus YIL073C, strain SPO22, active compounds read low 0.991 | locus YIL125W, strain kgd1, active compounds read low 0.988 | locus YIR030C, strain dcg1, active compounds read low 0.992 | locus YJL092W, strain hpr5, active compounds read low 0.987 | locus YJL095W, strain BCK1 (second series), active compounds read low 0.998 | locus YJL095W, strain BCK1, active compounds read low 1.01 and 1.02 | locus YJL115W, strain asf1, active compounds read low 0.999 | locus YJL129C, strain trk1, active compounds read low 0.98 | locus YJL134W, strain LCB3, active compounds read low 0.998 | locus YJL154C, strain vps35, active compounds read low 0.993 | locus YJL164C, strain tpk1, active compounds read low 0.994 | locus YJL166W, strain qcr8, active compounds read low 0.97 | locus YJL168C, strain set2, active compounds read low 0.988 | locus YJL187C, strain SWE1 (second series), active compounds read low 1.01 | locus YJR043C, strain POL32, active compounds read low 0.993
